Compounds with a hit are over-represented: about 2.1% of the library has one in this group of screens.
KLF5 inh: kruppel-like factor 5 inhibition; AID 1700; DLD-1 KLF5 promoter-luciferase reporter, luminescence; actives 0.23% (n = 290,000); inhibition, % at 5 µM;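 active = inhibition above a per-plate limit of that plate's mean compound inhibition plus 3 SD, cut at about 60% in these data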;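 note: 0% = DMSO wells and 100% = LY294002 at 200 µM; higher means less KLF5 promoter-driven luciferase light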
Wee1 degr inh: blocks degradation of human Wee1 kinase | actives 1.2% (n = 220,000) | reporter increase, % at 5 µM | HeLa Luc-Wee1K328M stability, luciferase luminescence; 100% = proteasome inhibitor MG132 effect;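 active = activation above the mean of all tested compounds plus 3 SD, set per screening run, cut at about 8.8% in these data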;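 note: cells exposed to compound for 20 h before luminescence read; 0% = DMSO alone and 100% = MG132 at 30 µM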
HIF activator: HIF pathway transcriptional activation | U2OS HRE-luciferase reporter, luminescence; normalized: DMSO 0%, desferrioxamine 100% | actives 0.32% (n = 300,000) | activation, % at 7.5 µM (by protocol);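 active = mean activation of at least 10% of the iron chelator positive control signal, with at least half of replicates also reaching 10%; inconclusive = mean and replicate majority disagree about reaching 10%; inactive = mean and most replicates under 10%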
Platelet DG rel: modulates dense granule release in human platelets. human platelet-rich plasma, SFLLRN dense granule ATP release, luminescence. actives 0.22% (n = 300,000). AID 1663. inhibition, %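 (compounds screened at 7.5 µM in platelet-rich plasma)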;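 active = mean replicate score, as percent of positive control, at or above 50; inconclusive = mean below 50 but at least one replicate at or above 50; inactive = mean and every replicate below 50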
aSyn 5UTR inh: MLPCN primary screen, SNCA 5' untranslated region; alpha-synuclein 5'UTR reporter, inhibitor activity; inhibition, % (tested at 7.5 µM); actives 0.82% (n = 300,000); AID 1813; in the data active = inhibition above about 60%; inconclusive = no clear call, values can overlap the other calls;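 note: H4 neuroglioblastoma cells stably carrying SNCA 5'UTR luciferase fusion; 0% = DMSO wells and 100% = positive control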
KLF5 confirm: confirmation of KLF5 inhibitors | shares compounds with KLF5 inh | DLD-1 KLF5 promoter firefly luciferase reporter, luminescence | actives 79% (n = 610) | inhibition, % at 4 µM;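 active = inhibition above a set limit taken from the earlier primary screen, cut at about 63% in these data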;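 note: 0% = DMSO wells and 100% = LY294002 at 200 µM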
IEC-6 tox trip: kills rat IEC-6 cells in KLF5 counter-screen; shares compounds with KLF5 inh; IEC-6 rat intestinal cells, viability luminescence; inhibition, % at 4 µM; actives 56% (n = 610); in the data active = inhibition above about 23%;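 note: cells exposed to compounds for 48 hours before viability read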
* marks the source's active call; other numbers are inactive results; ? = inconclusive; / = not tested or not shown.

SMILES	KLF5 inh	Wee1 degr inh	HIF activator	Platelet DG rel	aSyn 5UTR inh	KLF5 confirm	IEC-6 tox trip
COc1cccc(NC(=O)c2cc(Cl)nnc2Cl)c1	16	1	0	1	-30	/	/
CCN1/C(=C/c2sc(-c3ccccc3C)c[n+]2C)Sc2ccccc21	63*	1	-1	4	94*	41	14
COc1ccccc1N=Nc1ccc(O)c2ncccc12	75*	/	11*	6	37	47	1
COc1ccc(/C=N/NC(=O)c2[nH]c3ccc(Br)cc3c2-c2ccccc2)cc1	82*	0	1	2	80*	90*	86*
O=C(Nc1ccc(N2CCN(C(=O)c3ccccc3)CC2)c(Cl)c1)c1ccc(Br)o1	-39	0	0	6	13	/	/
CCCCC(=O)NC(c1ccc(Cl)cc1)c1ccc2cccnc2c1O (centres undefined)	84*	/	86*	3	56	88*	66*
COc1ccc(C)cc1Nc1c2c(nc3ccccc13)CCC2	62*	/	0	1	68*	87*	70*
COc1ccc(C2=NOC(C(=O)NCc3cccs3)C2)cc1 (centres undefined)	11	4	6	0	-46	/	/
CCn1ncc(Br)c1C(=O)Nc1ccc2c(c1)OCCO2	-26	-1	1	8	-94	/	/
O=C(N/N=C/c1cccc(Oc2ccccc2)c1)c1ccccc1F	64*	/	3	1	-39	66*	2
COc1cc(-c2c(-c3cc(OC)c(OC)c(OC)c3)noc2C)ccc1F	79*	/	2	-3	46	88*	74*
CCOC(=O)c1ccc(N2C(=O)C(O)=C(C(C)=O)C2c2ccc([N+](=O)[O-])cc2)cc1 (centres undefined)	-44	/	-43	-8	18	/	/
Cc1ccsc1/C=N/Nc1ccc(C(=O)O)cc1	63*	/	-1	23	64*	44	-5
O=C1c2cccc3cc([N+](=O)[O-])cc(c23)C(=O)N1CCN1CCCC1	61	-5	-1	-1	98*	45	98*
CC1CCN(C(C)C(=O)Nc2ccccc2-c2ccccc2)CC1 (centres undefined)	18	0	-1	-1	23	/	/
CC(C)(C)c1ccc(C(=O)Nc2sc3c(c2C(=O)O)CCC3)cc1	78*	-2	-3	1	95*	75*	-2
COC(=O)c1ccc(C)c(NS(=O)(=O)c2ccc3c(c2)OCCO3)c1	82*	-4	0	-4	94*	76*	56*
COc1ccccc1C1=NOC(COc2ccc3c(C)cc(=O)oc3c2)C1 (centres undefined)	71*	2	1	2	13	81*	61*
CC(C)(C)c1ccc(C(=O)NCCOc2ccccc2F)cc1	65*	/	-3	4	77*	33	2
O=S(=O)(Nc1cc(Sc2ncn[nH]2)c(O)c2ccccc12)c1ccccc1	68*	-5	/	/	/	-13	6
O=C(Nc1ccc2nc3n(c(=O)c2c1)CCCCC3)c1c(F)ccc([N+](=O)[O-])c1F	62*	/	-4	-7	85*	-19	22
O=C1CC(c2ccco2)CC2=C1C=Nc1ccccc1N2 (centres undefined)	-6	-1	-1	-3	-5	/	/
Cc1ccc(-c2nnc(-c3ccccc3)c(-c3ccccc3)n2)cc1	-9	-3	1	2	-50	/	/
N/C(=N\OCc1ccc([N+](=O)[O-])cc1)c1ccccn1	88*	-4	-3	63*	112*	97*	-3
c1cc2c(cc1C1=NNC(=NC3CC3)SC1)OCCO2	79*	-6	-1	75*	111*	102*	30*
COc1ccc2cc(C(=O)N3CCc4ccccc43)[nH]c2c1	-127	/	6	-1	-122	/	/
CC1=C(C(=O)Nc2ccccn2)C(c2ccc(Br)cc2)NC(=S)N1 (centres undefined)	-34	0	4	-5	-106	/	/
O=[N+]([O-])c1ccc(O)c(-c2cc(C(F)(F)F)nc(-c3ccccc3)n2)c1	82*	/	-6	-2	90*	86*	41*
CN1CCc2c(sc(NC(=O)c3ccco3)c2C(N)=O)C1	-31	/	1	-2	-8	/	/
COc1ccc(Cc2c(C)nc(N)nc2Cl)cc1	-8	5	0	0	4	/	/

Source: PubChem
